# 12-hLO inh – 12-hLO (ALOX12) enzyme inhibition | Potency, µM (titrated, usually from 57.1 µM), without a hit: top-dose activity change, negative = inhibition, hits mostly inhibitors | P18054 | 150,000 tested, 0.12% active | AID 1452 | purified 12-hLO, xylenol orange hydroperoxide absorbance; further: potency means the concentration at half of the fitted maximal effect; nearly all actives have a fitted effect of over 55% in size
#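 150 nM 12hLO, 25 mM Hepes pH 7.0 + 0.01% Triton X-100; cpd preinc 15 min RT; 40 uM arachidonic acid, 30 min RT; Fe-XO 30 min; A573/A405 ratio as read-out.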
# HPGD block – HPGD (human) dehydrogenase inhibition | Potency, µM, for inactives: top-dose activity change, negative = inhibition, usual class: inhibitors | P15428 | purified HPGD, NADH fluorescence kinetic, PGE2 substrate | 150,000 tested, 4.3% active | AID 894; active means well fitted inhibition curve with a large enough effect, not every such curve was filed as active; inconclusive means small, poorly fitted or top-dose-only effect, or another doubt; inactive means no such curve, though single readings can be large or run the other way; further: potency means the concentration at half of the fitted maximal effect
# Target sequence (P15428 whole entry, looked up): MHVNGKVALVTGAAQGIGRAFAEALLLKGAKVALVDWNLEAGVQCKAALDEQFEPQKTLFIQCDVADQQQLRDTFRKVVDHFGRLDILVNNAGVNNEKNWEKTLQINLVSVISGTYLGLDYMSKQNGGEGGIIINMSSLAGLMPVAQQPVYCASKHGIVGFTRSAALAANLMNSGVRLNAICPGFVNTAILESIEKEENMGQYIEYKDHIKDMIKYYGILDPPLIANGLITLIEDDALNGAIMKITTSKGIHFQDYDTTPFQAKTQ
#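 NADH formation kinetics: reaction with 30 uM PGE2 and 1 mM NAD+ (final), 20 nM enzyme, Tris-HCl pH 8 with Tween 20, after 15 min compound preincubation at room temperature. Fluorescence change, last versus first of five reads.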
# aGal spleen mod – inhibitors or activators of human alpha-galactosidase in spleen homogenate. Potency, µM (titrated, usually from 80 µM), without a hit: at the highest dose activity change, negative = inhibition, actives largely listed as inhibitors. 240,000 tested, 0.008% active. P06280. AID 2107. human spleen homogenate, 4MU-alpha-Gal fluorescence, 40 min;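 further: potency means the concentration at half of the fitted maximal effect; 0% = enzyme with vehicle and -100% = no enzyme basal signal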
#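 qHTS titration in buffer at pH 5.0. Alpha-galactosidase activity in spleen homogenate was measured via 4-methylumbelliferone release from 1 mM fluorogenic substrate after 40 min at 37C and a pH 10 stop. AC50 came from Hill fits of control-normalized data.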
# ALDH1A1 inh – blocks purified human ALDH1A1 activity; 220,000 tested, 7.3% active; P00352; Potency, µM (doses to about 75.3 µM), inactives show at the top dose activity, negative = inhibition, most hits filed as inhibitors; Purified ALDH1A1, NADH fluorescence, propionaldehyde substrate; AID 1030; active means well fitted inhibition curve with a large enough effect, not every such curve was filed as active; inconclusive means small, poorly fitted or top-dose-only effect, or another doubt; inactive means no such curve, though single readings can be large or run the other way;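 further: potency means the concentration at half of the fitted maximal effect; plate controls were no enzyme wells and a reference inhibitor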
# PNC inhibitor – perinucleolar compartment assembly inhibition | PC3M PTB-GFP, PNC prevalence imaging, 16 h; stronger effect = lower value | activity change (PNC), negative = inhibition, % at 10 µM | 140,000 tested, 3.1% active;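 active means readout at or below -70, meaning at least 70% loss of cells showing the perinucleolar compartment, a nuclear body marking cancer cells; inconclusive means readout between -30 and a set limit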;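 further: plate controls were DMSO wells for no effect and camptothecin positive control wells for full effect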
#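 Read-out is percentage of cells bearing a perinucleolar compartment, from automated 20x imaging of fixed, Hoechst-stained PC3M PTB-GFP cells. Cells were seeded 4 h, then exposed 16 h to compound (23 nl of library stock) in duplicate plates.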
# GLA inh pH 4.5 – alpha-galactosidase A (human) inhibition, pH 4.5 | P06280 | purified enzyme, 4-MU-alpha-Gal fluorescence, pH 4.5 | activity change, negative = inhibition, % at 105 µM | 230,000 tested, under 10 active | AID 1467;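 further: 0% = full activity with enzyme and -100% = basal without enzyme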
# Target sequence (P06280 whole entry, looked up): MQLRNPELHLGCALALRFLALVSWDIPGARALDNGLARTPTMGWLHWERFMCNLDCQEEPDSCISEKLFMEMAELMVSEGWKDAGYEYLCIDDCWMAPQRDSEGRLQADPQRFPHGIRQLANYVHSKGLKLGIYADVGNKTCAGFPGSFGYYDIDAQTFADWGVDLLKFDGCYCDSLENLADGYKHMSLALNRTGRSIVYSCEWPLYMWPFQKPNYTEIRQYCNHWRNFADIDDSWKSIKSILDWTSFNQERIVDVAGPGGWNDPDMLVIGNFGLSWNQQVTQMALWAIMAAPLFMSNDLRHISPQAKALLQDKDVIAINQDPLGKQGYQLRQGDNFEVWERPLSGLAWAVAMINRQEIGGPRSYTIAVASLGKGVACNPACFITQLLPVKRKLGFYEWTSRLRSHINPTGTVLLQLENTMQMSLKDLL
# Active calls of the source: *; u = inconclusive; x = not tested or not shown; [ ] = dose if it differs, or a comment. Compounds with a hit are over-represented: about 10% of the library has one in this group of screens. Unless noted, the call rests on the fitted dose curve; in most records, active means well fitted curve in the direction sought with a large enough effect; inconclusive means small, poorly fitted or top-dose-only effect, or another doubt; inactive means no such curve, though single readings can be large; an effect the other way counts as inactive or inconclusive. Unless noted, on the % scale 0 is the no-effect control and ±100 the full control effect.
SMILES,12-hLO inh,HPGD block,aGal spleen mod,ALDH1A1 inh,PNC inhibitor,GLA inh pH 4.5
Cn1cc(-c2nc3cnc(Oc4ccccc4)nc3n(CCC#N)c2=O)c2ccccc21,-1%,-1%,-7%,-4%,x,x
CCOC(=O)C1=C(C)N=C2SC=C(C)N2C1c1ccc(OC)cc1 (stereo not drawn),x,x,0%,7%,x,-1
O=C(O)Cc1[nH]cnc1C(=O)O,1%[11.4 µM],-1%,x,10%[13.5 µM],x,x
COc1ccc(C(=O)N2CCCc3ccccc32)cc1,3%,-22%,3%,u,u,-18
c1ccc(COC2CCCN(Cc3nc(-c4cnccn4)no3)C2)cc1 (stereo not drawn),x,x,0%,-1%,x,3
N#Cc1ccc(Oc2ccc(NC(=O)C3CC=CCC3C(=O)O)cc2)cc1 (stereo not drawn),x,x,-8%,0.5µM*,x,7
COc1ccc(C(CNC(=O)c2ccc(S(=O)(=O)N3CCOCC3)cc2)N2CCCCC2)cc1 (stereo not drawn),-2%,-3%,4%,u,9,-9
C=CCc1cc(/C=C2/NC(=S)NC2=O)cc(OC)c1O,-9%,25µM*,-3%,11%,12,-8
COc1ccc(C2CC(c3c(-c4ccccc4)c4cc(Cl)ccc4[nH]c3=O)=NN2S(C)(=O)=O)cc1 (stereo not drawn),1%,-7%,7%,0.4µM*,-13,3
Cc1ccc(C2C(C(=O)c3cccs3)=C(O)C(=O)N2CCN2CCOCC2)o1 (stereo not drawn),-10%,-16%,0%,18µM*,u,-3
CN(C)c1ncnc2ccc(-c3ccccc3C(F)(F)F)cc12,x,x,6%,u,x,x
CC1=CC(C)(C)Nc2ccc(OC(=O)CN3C(=O)c4ccccc4C3=O)cc21,0%,u,-7%,u,-25,0
CN(C)c1cc[n+](CC(=O)Nc2ccc(Oc3ccccc3)cc2)cc1,x,x,-5%,-6%,x,-4
CC(C)(C)C(=O)OCOP(=O)(OCOC(=O)C(C)(C)C)C(C)(Oc1ccc(O)cc1)P(=O)(OCOC(=O)C(C)(C)C)OCOC(=O)C(C)(C)C,-25%[0.00818 µM],-3%,0%,u,x,-1
O=C(NCCN1CCCC1)c1ccc(-n2c(=O)c(=O)[nH]c3ccccc32)cc1,-3%,-3%,x,6%,x,x
COC(=O)CN1C(=O)C(O)(CC(=O)c2ccc(C)cc2)c2cc(Br)ccc21 (stereo not drawn),-2%,-12%,-1%,20µM*,-5,3
COc1ccc(/C=C/CN2CCCC(CO)(Cc3cccc(Cl)c3)C2)cc1 (stereo not drawn),x,x,1%,20µM*,x,5
CC(C)(C)NC[C@H](O)c1cc(O)cc(O)c1,3%[25.6 µM],0%,3%[29.1 µM],10%[20.9 µM],x,2
COc1ccc(NC(=O)c2cn3c(nc4ccccc43)c(C#N)c2C)cc1,x,x,-1%,x,x,3
CCCCCCCn1c2c(c(=N)c3ccccc31)CCC2,x,x,-1%,u,x,0
O=C1CC(c2ccco2)CC(O)=C1C=NCCN1CCNCC1 (stereo not drawn),-5%,-17%,-6%,13µM*,-30,-10
Cc1c(C=O)c(Cl)n(C)c(=O)c1C#N,x,x,8%,-9%,x,3
O=c1[nH]c2ccc(Cl)cc2c(=O)n1Cc1ccco1,-4%,1%,5%,u,-13,1
COCCNC(=S)NNc1ccc(Cl)c(C(=O)O)c1,x,x,1%,8.9µM*,x,-5
N#CC1=C(N)Nc2ncnn2C1c1ccccc1 (stereo not drawn),-1%,-14%,-4%,6%,22,-8
SMILES,12-hLO inh,HPGD block,aGal spleen mod,ALDH1A1 inh,PNC inhibitor,GLA inh pH 4.5
CCOC(=O)C1(CC2CCCCO2)CCN(S(=O)(=O)c2ccccc2)CC1 (stereo not drawn),x,x,6%,u,x,2
Cc1ccc(-n2c(N)c(C(=O)Nc3ccccc3F)sc2=S)cc1C,x,x,-3%,10µM*,x,u
O=C(NCC1CCCO1)c1cc(-c2ccc(Cl)cc2Cl)on1 (stereo not drawn),1%,8.9µM*,-3%,u,29,-5
Cc1ccc(S(=O)(=O)N2CC=C(c3ccc(F)cc3)CC2)cc1,2%,-14%,7%,9%,-80*,1
O=c1[nH]c(=O)n([C@@H]2C[C@H](O)[C@H](CO)O2)cc1C(F)(F)F,-6%[25.6 µM],-8%,-5%[29.1 µM],5%[20.9 µM],x,-3
Cc1c(N2C(=O)/C(=C3/C(=O)N(C)c4ccccc43)SC2=S)c(=O)n(-c2ccccc2)n1C,0%,7%,6%,0%,119,2
CN(C)S(=O)(=O)c1cccc(NC(=O)CSc2nc3c(cc2C#N)C(=O)CC(C)(C)C3)c1,-1%,-3%,2%,1.4µM*,u,-11
CC(C)(C)C(=O)NC1CCN(C(=O)N2CCCC2)CC1,-6%,5%,-5%,16%,-2,3
COC(=O)N[C@@H](c1cccc(F)c1)[C@@H](C)[N+](=O)[O-],2%,-5%,-3%,10%,x,-14
Cc1ccccc1N(C)S(=O)(=O)c1ccc2[nH]cc(C(=O)NCC3CCCO3)c(=O)c2c1 (stereo not drawn),-3%,u,13%,u,-84*,-19
Cc1cc(NS(=O)(=O)N(C)C)ccc1C(C)C,4%,16µM*,-9%,u,21,-4
COc1ccc(-n2c(Cc3cccn3C)nnc2SCC(=O)NCC2CCCO2)cc1 (stereo not drawn),4%,-9%,-1%,-13%,-10,7
CCC(=O)N1CC23C=CC(CC2CC12CCCCC2)O3 (stereo not drawn),-3%,-4%,-4%,16µM*,-124*,3
CCCN1C(=O)C(O)(CC(=O)c2ccc3c(c2)OCCO3)c2ccccc21 (stereo not drawn),-2%,-17%,-18%,7.1µM*,u,0
Fc1cnc(N2CCc3ccccc32)nc1N1CCc2ccccc21,4%,u,-4%,2.2µM*,33,-4
COC(=O)c1[nH]c2c(c1C)C(=O)CC(c1ccccc1)C2 (stereo not drawn),3%,-6%,13%,5%,-111*,-4
O=C1C=C(Nc2ccc(Cl)cc2)CC(c2ccc(Cl)cc2)C1 (stereo not drawn),-1%,32µM*,6%,-7%,4,x
Cc1ccc(NC(N)=S)cc1C,-4%,-9%,-22%,-3%,-125*,-9
Cc1csc(NC(=O)CCc2ccc(S(=O)(=O)N3CCOCC3)cc2)n1,5%,-21%,9%,u,3,3
CN(c1ccccc1)c1ccc(/C=C(\C#N)c2nnc3n2CCCCC3)cc1[N+](=O)[O-],-3%,x,-10%,u,-91*,-4
CC(C)CCOc1ccc(C(=O)CCNC(C)C(=O)O)cc1 (stereo not drawn),-7%,-17%,-2%,0.13µM*,29,3
CCOC(=O)CN1C(=O)C2(OCCCO2)c2ccccc21,1%,-11%,11%,8.9µM*,7,-2

# Bioassay records deposited in PubChem BioAssay by National Center for Advancing Translational Sciences (NCATS).
